In ChEMBL document CHEMBL4513216, “Probing the Open Global Health Chemical Diversity Library for Multistage-Active Starting Points for Next-Generation Antimalarials” (ACS Infect Dis, 2020):
The campaign covered roughly 68,000 compounds. About 2,700 (4%) showed an effect of 50% or more. Many of the other results were omitted from the sample, so strong results are more common in it than they were.

Tested on: Plasmodium berghei
Experiment: Screen against P. berghei liver stage (PbLuc), transformed with Luciferase, at 2uM
Format: functional, HepG2
Conditions: tested at 2 uM

| Structure (SMILES) | INHIBITION [%] |
| --- | --- |
| COCc1nn(CC2CC2)c2c1CN(Cc1cccs1)CC2 | 51.26 |
| CNS(=O)(=O)CCCN1CCCN(Cc2ccccc2)CC1C (stereo not drawn) | 32.03 |
| O=C(CCCn1cncn1)N1CCC2(CCCN(CC3CC3)C2=O)C1 (stereo not drawn) | 23.19 |
| OC(COCc1ccco1)CN1CCc2c(ncn2C2CC2)C1 (stereo not drawn) | 35.23 |
| Cc1cc(CN2CCN(c3ccc4nncn4n3)C(C)C2)no1 (stereo not drawn) | -54.33 |
| Cc1ncsc1CCN(C)C(=O)c1ccc(Cn2cnnn2)cc1 | 89.46 |
| CC(C(=O)N1CCN(c2ccc(F)cc2)CC1)n1ccnc1 (stereo not drawn) | -20.89 |
| O=S(=O)(c1cccs1)N1CC[C@H]2[C@H]1CCN2c1ncccn1 | 56.76 |
| O=C(NCc1cccnc1)N1CCC2(CC(=O)N(c3ccsc3)C2)C1 (stereo not drawn) | 13.92 |
| Cc1cnc(CN(C)C(=O)C23CNCC2CNC3)[nH]1 (stereo not drawn) | -16.03 |
| CC(c1nc(C2CC2)no1)N1CCN(Cc2ccsc2)CC1 (stereo not drawn) | 5.72 |
| CCOc1ncnc2c1CCN(S(=O)(=O)c1ccccc1)CC2 | 55.07 |
| CCS(=O)(=O)N1CCOC2(CCCN(c3ccccn3)C2)C1 (stereo not drawn) | 29.45 |
| O=C(c1ccc(-n2cccn2)nc1)N1CCCC(n2cccn2)C1 (stereo not drawn) | -9.61 |
| CN(Cc1cccc(O)c1)C(=O)c1ccc(CCC(C)(C)O)cc1 | 19.75 |
| Cc1c(C(=O)NC2=NCCS2)cnn1-c1ccc(Br)cc1 | -23.27 |
| Cc1cc(C2CCC2)nc(NCCC23CCCN2CCC3)n1 | -44.93 |
| CC(C)(C)c1cnc(CN2CCC[C@H]2CO)o1 | 56.72 |
| Cc1nc(CN2CCCn3c(nc(Cn4cncn4)cc3=O)C2)cs1 | 37.6 |
| CC(Cn1cc(Br)cn1)C(=O)Nc1ccc(C(N)=O)cc1 (stereo not drawn) | -34.79 |
| Cc1cnc(C2(C)CCN(Cc3csc(C)n3)CC2)s1 | 19.47 |
| Clc1cc(N2CCC(N3CCCC3)CC2)nc2[nH]ccc12 | 25.13 |
| Cc1n[nH]c(C)c1CC(=O)NCCc1ccccc1 | 25.21 |
| Cn1nc2c(cc1=O)CN(Cc1nc(-c3ccccn3)no1)CC2 | 50.75 |
| CC1CN(Cc2cnn(C)c2)CCN1c1ccc2nncn2n1 (stereo not drawn) | 62.13 |
| Cc1cccc(C(=O)NCc2ccccc2)n1 | 5.09 |
| Cc1cccc(CN2C[C@@H]3OCCN(c4ccnc(N(C)C)n4)[C@@H]3C2)c1 | 53.55 |

| Structure (SMILES) | INHIBITION [%] |
| --- | --- |
| O=C(c1cscn1)N1CCCC2(CCN2Cc2cccc(F)c2)C1 (stereo not drawn) | 37.33 |
| Cc1cc(CS(=O)(=O)NC2CCCCC2)on1 | 35.46 |
| Cc1ccnn1CC(=O)N1CCN(C2CCc3ccccc3C2)CC1 (stereo not drawn) | 46.02 |
| Cc1cc(C)n(C2CCCN(C(=O)Cc3ccc(C#N)cc3)C2)n1 (stereo not drawn) | -11.34 |
| Cc1nc(C)c(C(=O)N2CCCC(c3cnccn3)C2)s1 (stereo not drawn) | 38.65 |
| O=C(c1cccc(Cl)c1Cl)N1CCN(CC(O)Cn2cccn2)CC1 (stereo not drawn) | 65.3 |
| Cc1nnc(N2C[C@@H]3CCCO[C@@H]3[C@H](N3CCCC3=O)C2)s1 | 21.57 |
| Cc1noc(C)c1CCC(=O)N1CCN(CCn2cncn2)CC1 | 33.75 |
| CCC1CCCCN1C(=O)c1ccnc(N(C)C)c1 (stereo not drawn) | 16.84 |
| Cc1nccn1C1CCCN(C(=O)c2ccc3c(c2)nnn3C)C1 (stereo not drawn) | 1.61 |
| CC(C(=O)NCc1ccc(F)cc1)N(C)CCN1CCOCC1 (stereo not drawn) | 10.71 |
| CC(C)c1nn(C)c(N(C)C)c1CNCC(O)c1ccccc1 (stereo not drawn) | 35.65 |
| CCCn1nnnc1CN(c1ccc(C)cc1)C(C)C | 7.67 |
| CC(C)COC1CC2(CCN(C(=O)Cc3ccccn3)CC2)C1 | -9.07 |
| COc1c(CNC2CCCOc3ccccc32)c(C)nn1C (stereo not drawn) | -18.88 |
| CN(Cc1nc(C2CC2)no1)C(=O)c1cccc(CC2CCNCC2)c1 | -11.41 |
| Cc1nc(CC(=O)N2CCc3nnc(N(C)C)cc3C2)cs1 | 1.6 |
| CC(C(=O)Nc1ccnn1C(C)C)N1CCN(Cc2ccccc2)CC1 (stereo not drawn) | 47.68 |
| CN(Cc1ccccn1)C(C(=O)O)c1ccc2c(c1)OCO2 (stereo not drawn) | 13.86 |
| Cn1ccc(NC(=O)CN2C[C@@H]3CC[C@H]2CN(Cc2ccccn2)C3)n1 | 52.98 |
| Oc1cc(-c2cccs2)nc(C2CCCN(CC3=CCCOC3)C2)n1 (stereo not drawn) | 51.88 |
| Cc1ccc(C)c(OCc2cc(C(=O)N(C)CC(O)CO)no2)c1 (stereo not drawn) | -10.86 |
| O=C(CCn1cncn1)N1C[C@@H]2CC[C@H]1CN(Cc1cccnc1)C2 | 44.37 |
| COc1ccccc1OCCN1CCC(N2CCNC2=O)CC1 | 3.86 |
| COc1ccc(C(C)NCc2ccc(OC)c(OC)c2OC)cc1F (stereo not drawn) | -6.67 |
| Cc1ncnc2c1CCN(CC1CCOC1)CC2 (stereo not drawn) | 8.73 |
